# Columns and labels:
# [1] = biological target: T1, Ephrin type-A receptor 3 (Homo sapiens) (UniProt P29320); settings: at 10 µM
# T1 sequence (whole entry): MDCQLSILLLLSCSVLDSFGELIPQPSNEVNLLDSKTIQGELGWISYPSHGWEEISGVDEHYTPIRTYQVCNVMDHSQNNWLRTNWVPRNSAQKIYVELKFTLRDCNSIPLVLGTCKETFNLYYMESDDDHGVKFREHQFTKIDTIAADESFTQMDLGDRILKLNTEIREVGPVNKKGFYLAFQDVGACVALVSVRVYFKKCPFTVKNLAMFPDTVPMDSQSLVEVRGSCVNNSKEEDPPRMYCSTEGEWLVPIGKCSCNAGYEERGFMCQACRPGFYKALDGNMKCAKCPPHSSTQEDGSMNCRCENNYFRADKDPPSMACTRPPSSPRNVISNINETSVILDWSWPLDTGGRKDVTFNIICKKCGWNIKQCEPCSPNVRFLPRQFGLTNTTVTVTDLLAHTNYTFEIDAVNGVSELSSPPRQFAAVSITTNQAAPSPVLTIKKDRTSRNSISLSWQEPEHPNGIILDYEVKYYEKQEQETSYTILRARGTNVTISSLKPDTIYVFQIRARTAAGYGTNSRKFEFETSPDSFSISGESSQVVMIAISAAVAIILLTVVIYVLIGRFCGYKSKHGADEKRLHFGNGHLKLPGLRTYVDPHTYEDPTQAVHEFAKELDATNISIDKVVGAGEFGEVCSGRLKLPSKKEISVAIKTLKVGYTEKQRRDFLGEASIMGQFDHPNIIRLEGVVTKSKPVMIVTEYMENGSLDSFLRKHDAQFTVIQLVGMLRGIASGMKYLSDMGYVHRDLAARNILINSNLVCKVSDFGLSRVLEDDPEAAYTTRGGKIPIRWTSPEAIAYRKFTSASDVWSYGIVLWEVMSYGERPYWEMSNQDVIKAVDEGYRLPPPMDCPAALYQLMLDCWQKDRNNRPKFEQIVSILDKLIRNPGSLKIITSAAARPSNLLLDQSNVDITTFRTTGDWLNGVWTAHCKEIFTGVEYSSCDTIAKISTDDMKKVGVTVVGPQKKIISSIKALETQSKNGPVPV
# [2] = biological target: Ephrin type-A receptor 4 (Homo sapiens) (UniProt P54764); settings: at 1 µM
# [3] = biological target: Ephrin type-A receptor 4 (Homo sapiens) (UniProt P54764); settings: at 10 µM
# [4] = biological target: Ephrin type-A receptor 5 (Homo sapiens) (UniProt P54756); settings: at 1 µM
# [5] = biological target: Ephrin type-A receptor 5 (Homo sapiens) (UniProt P54756); settings: at 10 µM
# [6] = biological target: Ephrin type-A receptor 7 (Homo sapiens) (UniProt Q15375); settings: at 1 µM
# [7] = biological target: Ephrin type-A receptor 7 (Homo sapiens) (UniProt Q15375); settings: at 10 µM
# [8] = biological target: T2, Ephrin type-A receptor 8 (Homo sapiens) (UniProt P29322); settings: at 1 µM
# T2 sequence (whole entry): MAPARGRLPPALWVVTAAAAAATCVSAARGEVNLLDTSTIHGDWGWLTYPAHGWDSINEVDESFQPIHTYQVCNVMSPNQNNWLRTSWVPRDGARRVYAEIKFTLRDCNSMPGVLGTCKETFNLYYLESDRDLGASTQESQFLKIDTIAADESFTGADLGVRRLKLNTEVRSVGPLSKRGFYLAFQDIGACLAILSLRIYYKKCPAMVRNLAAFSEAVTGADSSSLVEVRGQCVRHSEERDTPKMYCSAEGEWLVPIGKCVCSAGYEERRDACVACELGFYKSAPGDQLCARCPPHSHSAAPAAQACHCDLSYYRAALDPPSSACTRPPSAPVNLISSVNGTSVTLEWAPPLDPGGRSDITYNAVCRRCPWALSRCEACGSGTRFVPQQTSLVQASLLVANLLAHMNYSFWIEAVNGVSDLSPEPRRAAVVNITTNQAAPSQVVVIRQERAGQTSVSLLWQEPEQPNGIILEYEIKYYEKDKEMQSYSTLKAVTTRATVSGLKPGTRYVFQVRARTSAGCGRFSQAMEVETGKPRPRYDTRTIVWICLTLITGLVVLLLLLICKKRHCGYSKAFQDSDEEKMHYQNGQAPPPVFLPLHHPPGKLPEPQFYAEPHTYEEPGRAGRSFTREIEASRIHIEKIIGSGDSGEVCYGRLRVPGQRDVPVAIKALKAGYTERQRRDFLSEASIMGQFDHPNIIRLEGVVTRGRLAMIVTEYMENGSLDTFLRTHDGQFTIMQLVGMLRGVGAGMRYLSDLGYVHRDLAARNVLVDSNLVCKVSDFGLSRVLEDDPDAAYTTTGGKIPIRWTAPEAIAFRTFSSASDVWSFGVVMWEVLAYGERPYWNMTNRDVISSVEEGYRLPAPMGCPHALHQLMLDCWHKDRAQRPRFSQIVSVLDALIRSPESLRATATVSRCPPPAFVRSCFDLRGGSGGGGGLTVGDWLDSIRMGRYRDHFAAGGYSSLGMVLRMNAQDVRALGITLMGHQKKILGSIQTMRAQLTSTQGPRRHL
# [9] = biological target: T2, Ephrin type-A receptor 8 (Homo sapiens); settings: at 10 µM
# [10] = biological target: T3, Ephrin type-B receptor 1 (Homo sapiens) (UniProt P54762); settings: at 1 µM
# T3 sequence (whole entry): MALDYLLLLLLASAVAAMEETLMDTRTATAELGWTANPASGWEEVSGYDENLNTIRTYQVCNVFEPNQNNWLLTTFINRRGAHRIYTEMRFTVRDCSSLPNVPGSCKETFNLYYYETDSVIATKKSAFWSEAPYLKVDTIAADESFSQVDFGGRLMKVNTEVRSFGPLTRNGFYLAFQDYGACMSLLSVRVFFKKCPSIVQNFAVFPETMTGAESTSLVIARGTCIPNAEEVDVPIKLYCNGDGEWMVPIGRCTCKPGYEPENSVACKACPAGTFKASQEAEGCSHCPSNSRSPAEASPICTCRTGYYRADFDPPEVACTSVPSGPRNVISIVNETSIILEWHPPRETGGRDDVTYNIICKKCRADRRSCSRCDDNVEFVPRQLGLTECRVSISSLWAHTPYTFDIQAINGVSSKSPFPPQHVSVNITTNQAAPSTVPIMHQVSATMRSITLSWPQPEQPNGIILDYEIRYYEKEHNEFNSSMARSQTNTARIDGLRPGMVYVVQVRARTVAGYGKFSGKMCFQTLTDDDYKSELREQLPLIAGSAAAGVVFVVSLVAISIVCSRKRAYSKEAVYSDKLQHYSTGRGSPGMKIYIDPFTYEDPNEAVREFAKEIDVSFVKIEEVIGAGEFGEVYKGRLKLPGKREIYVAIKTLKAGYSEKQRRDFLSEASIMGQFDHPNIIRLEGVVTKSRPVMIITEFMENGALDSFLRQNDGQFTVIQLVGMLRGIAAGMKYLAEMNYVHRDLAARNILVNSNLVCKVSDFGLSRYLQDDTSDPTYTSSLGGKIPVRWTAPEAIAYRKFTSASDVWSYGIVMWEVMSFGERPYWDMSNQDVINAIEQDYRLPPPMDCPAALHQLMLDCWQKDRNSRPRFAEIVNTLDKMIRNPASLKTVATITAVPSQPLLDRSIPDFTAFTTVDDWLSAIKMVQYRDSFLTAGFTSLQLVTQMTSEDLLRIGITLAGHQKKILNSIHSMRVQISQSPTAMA
# [11] = biological target: T3, Ephrin type-B receptor 1 (Homo sapiens); settings: at 10 µM
# [12] = biological target: T4, Ephrin type-B receptor 2 (Homo sapiens) (UniProt P29323); settings: at 1 µM
# T4 sequence (whole entry): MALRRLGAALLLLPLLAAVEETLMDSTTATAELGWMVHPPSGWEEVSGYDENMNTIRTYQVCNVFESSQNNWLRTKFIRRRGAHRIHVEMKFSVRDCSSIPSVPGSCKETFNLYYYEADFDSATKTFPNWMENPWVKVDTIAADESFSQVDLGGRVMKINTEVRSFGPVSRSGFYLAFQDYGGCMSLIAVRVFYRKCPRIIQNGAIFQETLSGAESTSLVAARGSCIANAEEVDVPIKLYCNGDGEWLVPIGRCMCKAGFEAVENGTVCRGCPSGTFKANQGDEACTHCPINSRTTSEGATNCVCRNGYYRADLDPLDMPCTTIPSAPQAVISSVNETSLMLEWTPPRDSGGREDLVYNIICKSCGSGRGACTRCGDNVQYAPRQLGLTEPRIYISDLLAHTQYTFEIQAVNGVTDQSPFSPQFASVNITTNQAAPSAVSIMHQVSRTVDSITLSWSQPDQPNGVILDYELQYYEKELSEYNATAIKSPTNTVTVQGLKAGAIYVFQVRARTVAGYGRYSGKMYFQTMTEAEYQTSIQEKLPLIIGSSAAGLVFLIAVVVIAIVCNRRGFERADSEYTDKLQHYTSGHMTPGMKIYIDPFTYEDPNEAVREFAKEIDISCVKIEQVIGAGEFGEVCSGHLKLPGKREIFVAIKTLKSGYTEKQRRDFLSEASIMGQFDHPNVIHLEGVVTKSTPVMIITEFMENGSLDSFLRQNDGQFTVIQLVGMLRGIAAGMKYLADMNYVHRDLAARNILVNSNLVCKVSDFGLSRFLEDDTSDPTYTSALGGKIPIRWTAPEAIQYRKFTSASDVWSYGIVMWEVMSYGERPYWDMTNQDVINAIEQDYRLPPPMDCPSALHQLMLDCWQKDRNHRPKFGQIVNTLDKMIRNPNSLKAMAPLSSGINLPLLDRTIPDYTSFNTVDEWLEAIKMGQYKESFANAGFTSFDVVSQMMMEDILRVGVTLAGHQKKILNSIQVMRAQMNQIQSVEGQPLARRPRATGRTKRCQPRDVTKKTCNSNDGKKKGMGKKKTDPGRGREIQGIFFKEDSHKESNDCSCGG
# [13] = biological target: T4, Ephrin type-B receptor 2 (Homo sapiens); settings: at 10 µM
# [14] = biological target: T5, Ephrin type-B receptor 3 (Homo sapiens) (UniProt P54753); settings: at 1 µM
# T5 sequence (whole entry): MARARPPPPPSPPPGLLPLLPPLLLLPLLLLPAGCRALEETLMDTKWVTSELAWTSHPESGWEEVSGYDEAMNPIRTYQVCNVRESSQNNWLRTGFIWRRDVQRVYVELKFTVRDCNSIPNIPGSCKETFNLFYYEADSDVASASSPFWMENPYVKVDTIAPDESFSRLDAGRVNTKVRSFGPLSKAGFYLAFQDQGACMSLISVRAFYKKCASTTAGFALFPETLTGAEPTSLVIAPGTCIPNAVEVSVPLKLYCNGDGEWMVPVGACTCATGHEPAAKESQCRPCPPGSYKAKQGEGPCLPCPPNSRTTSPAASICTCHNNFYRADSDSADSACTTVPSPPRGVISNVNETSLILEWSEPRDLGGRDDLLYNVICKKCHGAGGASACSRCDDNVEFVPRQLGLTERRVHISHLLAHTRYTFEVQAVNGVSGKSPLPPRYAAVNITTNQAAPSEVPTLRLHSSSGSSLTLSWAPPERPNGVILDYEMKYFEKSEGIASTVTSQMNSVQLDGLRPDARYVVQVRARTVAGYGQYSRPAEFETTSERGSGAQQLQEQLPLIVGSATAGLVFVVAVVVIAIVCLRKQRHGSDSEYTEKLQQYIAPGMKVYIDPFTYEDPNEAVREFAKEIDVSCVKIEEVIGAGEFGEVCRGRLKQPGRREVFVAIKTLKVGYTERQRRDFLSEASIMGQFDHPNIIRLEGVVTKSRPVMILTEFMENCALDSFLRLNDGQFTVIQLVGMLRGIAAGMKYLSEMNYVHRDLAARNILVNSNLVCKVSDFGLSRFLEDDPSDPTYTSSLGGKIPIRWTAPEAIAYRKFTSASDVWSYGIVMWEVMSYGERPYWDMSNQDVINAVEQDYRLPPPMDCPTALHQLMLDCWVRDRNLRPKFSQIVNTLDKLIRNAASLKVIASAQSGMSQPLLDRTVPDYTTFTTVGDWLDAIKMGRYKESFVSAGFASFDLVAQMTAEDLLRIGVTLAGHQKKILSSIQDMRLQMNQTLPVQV
# [15] = biological target: T5, Ephrin type-B receptor 3 (Homo sapiens); settings: at 10 µM
# [16] = biological target: T6, Ephrin type-B receptor 4 (Homo sapiens) (UniProt P54760); settings: at 1 µM
# T6 sequence (whole entry): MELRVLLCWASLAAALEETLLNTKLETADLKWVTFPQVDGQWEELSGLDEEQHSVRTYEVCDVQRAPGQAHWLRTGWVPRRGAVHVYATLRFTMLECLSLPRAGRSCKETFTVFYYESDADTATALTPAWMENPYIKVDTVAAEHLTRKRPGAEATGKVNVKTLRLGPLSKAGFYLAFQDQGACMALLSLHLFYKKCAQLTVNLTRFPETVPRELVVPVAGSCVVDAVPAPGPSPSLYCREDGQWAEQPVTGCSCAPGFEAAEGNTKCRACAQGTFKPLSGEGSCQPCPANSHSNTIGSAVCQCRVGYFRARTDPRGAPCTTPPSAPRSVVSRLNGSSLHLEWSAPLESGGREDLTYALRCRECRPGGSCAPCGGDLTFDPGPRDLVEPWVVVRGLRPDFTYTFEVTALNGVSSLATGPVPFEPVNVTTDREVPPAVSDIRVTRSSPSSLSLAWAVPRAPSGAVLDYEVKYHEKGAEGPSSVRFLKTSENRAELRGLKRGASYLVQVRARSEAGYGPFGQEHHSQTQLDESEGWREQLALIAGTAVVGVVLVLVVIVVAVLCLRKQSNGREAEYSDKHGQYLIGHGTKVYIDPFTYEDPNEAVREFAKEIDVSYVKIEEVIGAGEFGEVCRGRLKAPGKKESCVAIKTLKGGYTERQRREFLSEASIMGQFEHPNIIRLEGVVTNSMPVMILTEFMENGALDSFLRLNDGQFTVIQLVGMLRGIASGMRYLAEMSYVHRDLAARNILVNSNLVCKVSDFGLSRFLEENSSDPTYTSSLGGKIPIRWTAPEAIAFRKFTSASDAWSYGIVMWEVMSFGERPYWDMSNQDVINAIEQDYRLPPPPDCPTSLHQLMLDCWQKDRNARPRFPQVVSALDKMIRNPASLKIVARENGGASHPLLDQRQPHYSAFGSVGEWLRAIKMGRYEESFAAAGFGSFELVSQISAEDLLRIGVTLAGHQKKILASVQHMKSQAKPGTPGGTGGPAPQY
# [17] = biological target: T6, Ephrin type-B receptor 4 (Homo sapiens); settings: at 10 µM
# [18] = biological target: Receptor tyrosine-protein kinase erbB-4 (Homo sapiens) (UniProt Q15303); settings: at 1 µM
# [19] = biological target: Receptor tyrosine-protein kinase erbB-4 (Homo sapiens) (UniProt Q15303); settings: at 10 µM
# [20] = biological target: Focal adhesion kinase 1 (Homo sapiens) (UniProt Q05397); settings: at 1 µM
# Ephrin type-A receptor 7 (Homo sapiens), sequence (Q15375 28-998 limits assumed): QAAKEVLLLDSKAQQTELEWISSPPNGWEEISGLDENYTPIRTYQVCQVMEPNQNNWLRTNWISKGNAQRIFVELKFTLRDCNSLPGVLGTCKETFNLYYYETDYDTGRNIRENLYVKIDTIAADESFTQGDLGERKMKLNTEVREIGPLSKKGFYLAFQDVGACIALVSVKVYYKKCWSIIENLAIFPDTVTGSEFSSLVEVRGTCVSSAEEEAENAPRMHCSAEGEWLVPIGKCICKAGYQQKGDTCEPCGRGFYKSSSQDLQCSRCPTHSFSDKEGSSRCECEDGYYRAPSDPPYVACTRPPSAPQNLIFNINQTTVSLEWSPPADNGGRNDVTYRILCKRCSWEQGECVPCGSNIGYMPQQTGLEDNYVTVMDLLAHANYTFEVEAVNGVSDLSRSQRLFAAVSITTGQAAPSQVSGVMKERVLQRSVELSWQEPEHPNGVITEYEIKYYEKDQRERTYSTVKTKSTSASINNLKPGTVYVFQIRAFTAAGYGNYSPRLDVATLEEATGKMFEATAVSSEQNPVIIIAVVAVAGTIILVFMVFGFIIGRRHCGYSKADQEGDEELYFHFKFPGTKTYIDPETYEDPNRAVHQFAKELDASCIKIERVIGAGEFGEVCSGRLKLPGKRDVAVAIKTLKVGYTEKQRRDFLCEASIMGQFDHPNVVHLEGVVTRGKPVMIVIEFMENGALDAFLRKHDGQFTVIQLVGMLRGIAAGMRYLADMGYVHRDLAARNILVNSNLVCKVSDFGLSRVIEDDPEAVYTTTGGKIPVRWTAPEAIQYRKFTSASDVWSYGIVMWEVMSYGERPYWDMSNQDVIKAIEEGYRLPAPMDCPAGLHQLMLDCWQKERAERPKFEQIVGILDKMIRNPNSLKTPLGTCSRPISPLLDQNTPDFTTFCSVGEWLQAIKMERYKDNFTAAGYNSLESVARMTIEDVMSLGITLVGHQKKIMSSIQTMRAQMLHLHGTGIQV
# Ephrin type-A receptor 5 (Homo sapiens), sequence (P54756 whole entry): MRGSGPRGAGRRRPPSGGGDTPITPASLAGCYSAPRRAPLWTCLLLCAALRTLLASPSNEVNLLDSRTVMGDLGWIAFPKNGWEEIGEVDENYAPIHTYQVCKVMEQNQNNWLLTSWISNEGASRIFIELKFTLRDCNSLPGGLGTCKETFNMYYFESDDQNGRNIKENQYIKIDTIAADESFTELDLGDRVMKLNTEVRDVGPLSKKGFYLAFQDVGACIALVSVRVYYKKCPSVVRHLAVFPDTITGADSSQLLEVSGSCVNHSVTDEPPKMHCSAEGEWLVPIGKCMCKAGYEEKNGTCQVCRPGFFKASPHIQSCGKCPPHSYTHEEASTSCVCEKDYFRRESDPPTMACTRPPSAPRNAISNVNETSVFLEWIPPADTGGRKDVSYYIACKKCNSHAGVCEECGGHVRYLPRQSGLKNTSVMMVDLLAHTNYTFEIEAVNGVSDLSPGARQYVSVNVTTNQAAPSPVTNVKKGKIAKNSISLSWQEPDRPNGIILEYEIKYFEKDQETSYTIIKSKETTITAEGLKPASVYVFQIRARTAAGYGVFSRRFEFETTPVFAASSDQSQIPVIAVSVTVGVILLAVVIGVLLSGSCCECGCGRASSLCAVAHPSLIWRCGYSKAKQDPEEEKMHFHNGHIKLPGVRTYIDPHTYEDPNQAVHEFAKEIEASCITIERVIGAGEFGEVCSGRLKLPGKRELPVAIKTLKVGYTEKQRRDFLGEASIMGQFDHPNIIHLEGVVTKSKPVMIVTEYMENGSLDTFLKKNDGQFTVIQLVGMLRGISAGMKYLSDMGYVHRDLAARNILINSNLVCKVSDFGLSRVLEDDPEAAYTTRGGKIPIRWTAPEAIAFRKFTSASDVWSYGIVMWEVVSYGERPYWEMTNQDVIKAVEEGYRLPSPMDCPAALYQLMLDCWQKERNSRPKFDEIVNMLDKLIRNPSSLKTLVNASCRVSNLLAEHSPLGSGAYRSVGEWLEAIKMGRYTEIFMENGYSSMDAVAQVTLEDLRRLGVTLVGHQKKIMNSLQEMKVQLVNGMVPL
# Ephrin type-A receptor 4 (Homo sapiens), sequence (P54764 whole entry): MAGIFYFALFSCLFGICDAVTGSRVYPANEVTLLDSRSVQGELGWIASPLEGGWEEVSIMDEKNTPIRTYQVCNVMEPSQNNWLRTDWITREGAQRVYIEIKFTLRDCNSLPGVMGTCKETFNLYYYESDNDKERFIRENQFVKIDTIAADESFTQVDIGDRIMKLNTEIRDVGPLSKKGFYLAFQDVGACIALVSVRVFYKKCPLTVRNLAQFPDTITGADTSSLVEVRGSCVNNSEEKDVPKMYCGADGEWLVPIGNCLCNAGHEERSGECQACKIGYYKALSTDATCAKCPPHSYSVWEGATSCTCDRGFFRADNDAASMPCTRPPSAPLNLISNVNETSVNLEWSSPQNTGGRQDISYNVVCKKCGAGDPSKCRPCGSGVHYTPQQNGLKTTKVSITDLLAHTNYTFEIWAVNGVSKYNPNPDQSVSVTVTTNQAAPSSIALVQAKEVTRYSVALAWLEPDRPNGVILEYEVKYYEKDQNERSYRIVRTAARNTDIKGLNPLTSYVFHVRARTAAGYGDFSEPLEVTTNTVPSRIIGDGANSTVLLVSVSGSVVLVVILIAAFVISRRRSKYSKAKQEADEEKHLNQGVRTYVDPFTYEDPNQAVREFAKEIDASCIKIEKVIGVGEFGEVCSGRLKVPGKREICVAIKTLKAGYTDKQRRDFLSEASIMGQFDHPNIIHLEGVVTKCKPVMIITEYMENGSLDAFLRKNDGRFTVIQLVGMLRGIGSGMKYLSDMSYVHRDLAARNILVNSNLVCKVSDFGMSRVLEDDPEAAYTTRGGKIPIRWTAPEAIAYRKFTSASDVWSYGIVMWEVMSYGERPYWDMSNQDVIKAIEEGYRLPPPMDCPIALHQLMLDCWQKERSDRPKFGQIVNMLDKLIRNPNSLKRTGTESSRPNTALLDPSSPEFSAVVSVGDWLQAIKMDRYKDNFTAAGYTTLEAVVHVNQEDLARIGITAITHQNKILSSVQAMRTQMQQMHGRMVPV
# Receptor tyrosine-protein kinase erbB-4 (Homo sapiens), sequence (Q15303 whole entry): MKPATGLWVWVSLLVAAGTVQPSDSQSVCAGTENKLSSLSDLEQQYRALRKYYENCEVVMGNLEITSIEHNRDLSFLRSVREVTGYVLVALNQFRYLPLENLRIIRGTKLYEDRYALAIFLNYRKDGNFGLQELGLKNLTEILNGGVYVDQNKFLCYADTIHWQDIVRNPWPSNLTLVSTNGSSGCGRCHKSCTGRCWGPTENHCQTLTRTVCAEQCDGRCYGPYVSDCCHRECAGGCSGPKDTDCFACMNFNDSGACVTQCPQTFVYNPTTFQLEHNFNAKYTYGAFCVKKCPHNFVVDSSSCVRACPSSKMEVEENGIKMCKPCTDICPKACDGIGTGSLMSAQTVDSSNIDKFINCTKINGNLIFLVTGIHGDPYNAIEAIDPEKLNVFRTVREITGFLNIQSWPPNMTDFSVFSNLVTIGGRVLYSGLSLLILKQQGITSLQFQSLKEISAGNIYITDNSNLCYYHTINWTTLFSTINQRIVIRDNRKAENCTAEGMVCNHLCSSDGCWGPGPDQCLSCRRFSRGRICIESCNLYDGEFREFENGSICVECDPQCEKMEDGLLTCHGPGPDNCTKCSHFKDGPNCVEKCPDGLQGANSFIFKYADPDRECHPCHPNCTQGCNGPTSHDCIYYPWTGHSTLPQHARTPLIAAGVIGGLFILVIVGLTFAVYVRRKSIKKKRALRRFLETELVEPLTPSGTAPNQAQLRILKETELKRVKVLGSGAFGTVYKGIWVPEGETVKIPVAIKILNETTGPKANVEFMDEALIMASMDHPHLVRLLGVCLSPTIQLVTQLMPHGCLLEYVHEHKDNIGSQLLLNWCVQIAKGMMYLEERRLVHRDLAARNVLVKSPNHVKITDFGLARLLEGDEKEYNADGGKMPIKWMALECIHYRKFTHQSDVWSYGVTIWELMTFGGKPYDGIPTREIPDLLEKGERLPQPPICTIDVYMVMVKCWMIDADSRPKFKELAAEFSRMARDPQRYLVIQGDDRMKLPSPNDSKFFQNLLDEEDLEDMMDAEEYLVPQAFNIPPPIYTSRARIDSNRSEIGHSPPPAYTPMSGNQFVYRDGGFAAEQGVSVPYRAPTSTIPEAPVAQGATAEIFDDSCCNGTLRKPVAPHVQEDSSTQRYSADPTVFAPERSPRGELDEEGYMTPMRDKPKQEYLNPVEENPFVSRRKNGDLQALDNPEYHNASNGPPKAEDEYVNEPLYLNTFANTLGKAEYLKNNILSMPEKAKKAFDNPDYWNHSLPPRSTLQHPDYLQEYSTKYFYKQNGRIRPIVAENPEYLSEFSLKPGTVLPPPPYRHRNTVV
smiles,measurement,setting,value
Nc1n[nH]c2nnc(-c3c(-c4ccccc4)nn4ccccc34)cc12,residual activity,[1],93%
same,residual activity,[2],104%
same,residual activity,[3],100%
same,residual activity,[4],91%
same,residual activity,[5],94%
same,residual activity,[6],91%
same,residual activity,[7],83%
same,residual activity,[8],91%
same,residual activity,[9],80%
same,residual activity,[10],98%
same,residual activity,[11],87%
same,residual activity,[12],117%
same,residual activity,[13],110%
same,residual activity,[14],101% (inactive)
same,residual activity,[15],104%
same,residual activity,[16],83%
same,residual activity,[17],67%
same,residual activity,[18],81%
same,residual activity,[19],57%
same,residual activity,[20],96%
